# Measured values from PubChem BioAssay (Tox21).
# Unmarked numbers belong to inactive results. Records with an inconclusive call do not appear. Entries that show only a call come without a potency. Active and inactive are the calls of the source. Unless noted, the call rests on the fitted dose curve; in most records, active means well fitted curve in the direction sought with a large enough effect in the repeat runs; inconclusive means weak or mixed curves; inactive means no such curve, though single readings can be large; an effect the other way counts as inactive or inconclusive.
# Experiments:
# [1] = qHTS assay for small molecules that induce genotoxicity in human embryonic kidney cells expressing luciferase-tagged ATAD5 (AID 651632); further: nearly all actives have a fitted effect of over 15% in size
# Outline: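 Quantitative HTS in HEK293T expressing luciferase-tagged ATAD5, whose levels rise upon DNA damage. Exposure ran 16 hr at 37C and 5% CO2, with luminescence read 30 min after Amplite addition at room temperature.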
# [2] = qHTS assay for small molecule agonists of the p53 signaling pathway - cell viability (AID 651633; calls by dose curve;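 further: p53RE-bla HCT reporter cells with a stable beta-lactamase p53 reporter; series mostly up to about 83 µM; nearly all actives have a fitted effect of over 30% in size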)
# Outline: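 Viability counter-read: CellTiter-Glo luminescence (30 min, room temperature) in the same p53RE-bla plates. These plates had been exposed to compounds for 16 h at 37 C.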
# [3] = qHTS assay for small molecule disruptors of the mitochondrial membrane potential - cell viability (AID 720634; calls by dose curve;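 further: human HepG2 liver cancer cells; series mostly up to about 83 µM; nearly all actives have a fitted effect of over 20% in size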)
# Outline: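 ATP-based luminescent viability readout (CellTiter-Glo, 30 min, room temperature) in HepG2 cells multiplexed with the m-MPI membrane potential dye; compound exposure lasted 1 hr at 37 C.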
# [4] = qHTS assay to test for compound auto fluorescence at 590 nm (red) in HepG2 cells (AID 720674)
# Outline: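 We screened compounds on adherent HepG2 cells, incubating them for an hour at 37 C in 5% CO2 before reading emission at 590 nm under 540 nm excitation; values reflect equivalence to Rose Bengal sodium fluorescence.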
# [5] = qHTS assay to test for compound auto fluorescence at 535 nm (green) in HepG2 cells (AID 720675)
# [6] = qHTS assay to test for compound auto fluorescence at 590 nm (red) in HEK293 cells (AID 720679)
# Outline: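 HEK293 cells (2,000/well, medium with 10% dialyzed FBS) attached for 4-5 hr at 37C, received 23 nL compound and were incubated overnight at 37C, 5% CO2. Red fluorescence was then read at 540/590nm Ex/Em, referenced to Rose Bengal sodium.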
# [7] = qHTS assay to test for compound auto fluorescence at 535 nm (green) in HEK293 cells (AID 720680)
# [8] = qHTS assay to test for compound auto fluorescence at 460 nm (blue) in HEK293 cell free culture (AID 720681)
# Outline: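 Blue fluorescence (Ex 405/Em 460 nm, triamterene-equivalent) was read immediately after pin transfer of compound or DMSO into medium (DMEM, 10% FBS) without cells.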
# [9] = qHTS assay to test for compound auto fluorescence at 535 nm (green) in HEK293 cell free culture (AID 720682)
# Outline: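 Read-out: 485/535 nm fluorescence intensity, calibrated against fluorescein. Medium only (DMEM + 10% FBS, no cells); test compound or DMSO vehicle added by pintool before plate reading.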
# [10] = qHTS assay to test for compound auto fluorescence at 590 nm (red) in HEK293 cell free culture (AID 720683)
# Outline: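 Red-channel autofluorescence of compounds in culture medium (DMEM, 10% FBS), no cells, measured at 540/590 nm. Rose Bengal sodium is the reference fluorophore for equivalence.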
# [11] = qHTS assay to test for compound auto fluorescence at 590 nm (red) in HepG2 cell free culture (AID 720684)
# Outline: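 Cell-free; medium MEM + 10% FBS; compound or DMSO added by pintool; read Ex 540/Em 590 nm; Rose Bengal sodium as red reference fluorophore.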
# [12] = qHTS assay to test for compound auto fluorescence at 460 nm (blue) in HepG2 cell free culture (AID 720685)
# Outline: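 Cell-free plates of MEM plus 10% FBS received 23 nL compound or DMSO vehicle; blue-channel (405/460 nm) intensity scored against triamterene as reference fluorophore.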
# [13] = qHTS assay to test for compound auto fluorescence at 535 nm (green) in HepG2 cell free culture (AID 720686)
# [14] = qHTS assay to test for compound auto fluorescence at 460 nm (blue) in HepG2 cells (AID 720687)
# Outline: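 Blue-channel autofluorescence (Ex/Em 405/460 nm, triamterene-equivalent) was measured after 1 hr compound exposure at 37 C, 5% CO2. Cells were HepG2, plated overnight at 37 C in MEM plus 10% FBS.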
# [15] = target: Glucocorticoid receptor (Homo sapiens) (UniProt P04150); assay: qHTS assay to identify small molecule agonists of the glucocorticoid receptor (GR) signaling pathway (AID 720691; active means well fitted activation curve with a large enough effect in the signal ratio in the repeat runs, not every such curve was filed as active; the % refers to the signal ratio)
# Chain of Glucocorticoid receptor (Homo sapiens) (P04150 whole entry, looked up): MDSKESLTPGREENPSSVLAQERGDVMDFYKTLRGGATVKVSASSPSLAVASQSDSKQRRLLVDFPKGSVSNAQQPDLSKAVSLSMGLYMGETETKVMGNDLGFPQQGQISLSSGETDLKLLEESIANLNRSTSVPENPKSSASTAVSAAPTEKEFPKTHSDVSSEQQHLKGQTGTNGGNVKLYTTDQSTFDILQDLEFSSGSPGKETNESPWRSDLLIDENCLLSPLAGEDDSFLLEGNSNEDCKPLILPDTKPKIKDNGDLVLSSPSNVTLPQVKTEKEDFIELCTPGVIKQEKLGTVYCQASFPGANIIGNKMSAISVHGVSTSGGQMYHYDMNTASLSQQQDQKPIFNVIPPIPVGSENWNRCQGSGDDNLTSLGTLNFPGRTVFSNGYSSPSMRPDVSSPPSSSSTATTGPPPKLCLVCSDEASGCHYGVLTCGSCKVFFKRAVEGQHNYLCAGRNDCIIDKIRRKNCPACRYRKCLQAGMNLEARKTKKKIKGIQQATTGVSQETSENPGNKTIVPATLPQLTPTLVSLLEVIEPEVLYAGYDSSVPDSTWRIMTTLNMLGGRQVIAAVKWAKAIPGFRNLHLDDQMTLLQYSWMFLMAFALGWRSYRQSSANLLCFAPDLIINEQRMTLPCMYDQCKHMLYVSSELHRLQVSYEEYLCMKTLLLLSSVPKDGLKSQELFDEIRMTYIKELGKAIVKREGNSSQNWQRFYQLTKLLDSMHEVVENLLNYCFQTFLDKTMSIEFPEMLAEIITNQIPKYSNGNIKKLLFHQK
# Outline: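 Cells: GR-bla HeLa, endogenous GR with stably integrated GRE-beta-lactamase reporter. Treatment 18 h, 37 C, compounds delivered in DMSO. Detection via LiveBLAzer B/G FRET substrate, 2 h RT, fluorescence intensity.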
# [16] = qHTS assay for small molecules that induce genotoxicity in human embryonic kidney cells expressing luciferase-tagged ATAD5 - cell viability (AID 651634; calls by dose curve; further: nearly all actives have a fitted effect of over 25% in size; further: potency means the concentration at half of the fitted maximal effect)
# Outline: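 After 15.5 hr incubation with compound at 37C, 5% CO2, HEK293T ATAD5-luciferase cells received CellTiter-Fluor reagent; fluorescence intensity was quantified following 30 min at 37C.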
# [17] = qHTS assay for small molecule disruptors of the mitochondrial membrane potential (AID 720635); further: potency means the concentration at half of the fitted maximal effect
# Outline: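 Mitochondrial membrane potential tracked with Mito-MPS dye, red aggregates (ex 540/em 590 nm) against green monomers (ex 490/em 535 nm). Compound treatment 1 hr at 37C, dye 30 min in HepG2.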
# [18] = qHTS assay to test for compound auto fluorescence at 460 nm (blue) in HEK293 cells (AID 720678)
# Outline: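 HEK293 cells (2,000 per well, medium with 10% dialyzed FBS) attached for 4-5 hr at 37C, then received compound and stood overnight at 37C, 5% CO2. Blue fluorescence was read at Ex/Em 405/460 nm and expressed relative to triamterene.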
# [19] = target: Glucocorticoid receptor (Homo sapiens) (UniProt P04150); assay: qHTS assay to identify small molecule antagonists of the glucocorticoid receptor (GR) signaling pathway (AID 720692; active means well fitted inhibition curve with a large enough effect in the signal ratio in the repeat runs, not every such curve was filed as active; the % refers to the signal ratio)
# Outline: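 Quantitative HTS in antagonist format: HeLa cells expressing endogenous GR and a stably integrated GRE-bla reporter, stimulated with 5 nM dexamethasone (final) alongside test compounds for 18 h.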
smiles,measurement,setting,value
C[C@@H](CN(C)C)CN1c2ccccc2Sc2ccccc21,Potency,[1],inactive
same,Potency,[2],inactive
same,Potency,[3],inactive
same,"fluorescence, relative to Rose Bengal",[4],0.322% [at 18.6 µM]
same,"fluorescence, % of fluorescein control",[5],0.0297% [at 18.6 µM]
same,"fluorescence, % of fluorescent control",[6],-0.0905% [at 18.6 µM]
same,"fluorescence, % of fluorescein",[7],-0.0143% [at 18.6 µM]
same,"fluorescence, % of fluorescent control",[8],0.0136% [at 18.6 µM]
same,activity change,[9],-0.0963% [at 18.6 µM]
same,"fluorescence, % of fluorescent control",[10],0.012% [at 18.6 µM]
same,"fluorescence, % of Rose Bengal",[11],-0.209% [at 18.6 µM]
same,"fluorescence, % of fluorescent control",[12],0.0401% [at 18.6 µM]
same,"fluorescence, % of fluorescein control",[13],-0.0052% [at 18.6 µM]
same,"fluorescence, % of fluorescent control",[14],-0.0799% [at 18.6 µM]
same,Potency,[15],inactive
Oc1cc2c(cc1O)[C@H]1c3ccc(O)c(O)c3OC[C@@]1(O)C2,Potency,[1],inactive
same,Potency,[2],inactive
same,Potency,[16],69.4 µM (active)
same,Potency,[3],inactive
same,outcome,[4],inactive
same,outcome,[5],inactive
same,outcome,[6],inactive
same,outcome,[7],inactive
same,Potency,[8],inactive
same,outcome,[9],inactive
same,outcome,[10],inactive
same,outcome,[11],inactive
same,Potency,[12],inactive
same,outcome,[13],inactive
same,Potency,[14],inactive
same,Potency,[15],inactive
C/C=C/C=C/C=O,Potency,[1],inactive
same,Potency,[16],inactive
same,Potency,[3],inactive
same,Potency,[17],inactive
same,outcome,[4],inactive
same,outcome,[5],inactive
same,Potency,[18],inactive
same,outcome,[6],inactive
same,outcome,[7],inactive
same,Potency,[8],inactive
same,outcome,[9],inactive
same,outcome,[10],inactive
same,outcome,[11],inactive
same,Potency,[12],inactive
same,outcome,[13],inactive
same,Potency,[15],inactive
CCCC(C(=O)OCCN(CC)CC)(c1ccccc1)c1ccccc1,Potency,[1],inactive
same,Potency,[2],inactive
same,Potency,[3],inactive
same,outcome,[4],inactive
same,outcome,[5],inactive
same,Potency,[18],inactive
same,outcome,[6],inactive
same,outcome,[7],inactive
same,Potency,[8],inactive
same,outcome,[9],inactive
same,outcome,[10],inactive
same,outcome,[11],inactive
same,Potency,[12],inactive
same,outcome,[13],inactive
same,Potency,[14],inactive
same,Potency,[15],inactive
CCCCCCCCC(CCCCCC)C(=O)O (centres undefined),Potency,[1],inactive
same,Potency,[16],inactive
same,Potency,[3],inactive
same,outcome,[4],inactive
same,outcome,[5],inactive
same,Potency,[18],inactive
same,outcome,[6],inactive
same,outcome,[7],inactive
same,Potency,[8],inactive
same,outcome,[9],inactive
same,outcome,[10],inactive
same,outcome,[11],inactive
same,Potency,[12],inactive
same,outcome,[13],inactive
same,Potency,[14],inactive
CCOC(=O)c1ccc(C#Cc2ccc3c(c2)C(C)(C)CCS3)nc1,Potency,[1],inactive
same,Potency,[2],inactive
same,Potency,[16],inactive
same,Potency,[17],29.8 µM (active)
same,outcome,[4],inactive
same,outcome,[5],inactive
same,outcome,[6],inactive
same,outcome,[7],inactive
same,outcome,[9],inactive
same,outcome,[10],inactive
same,outcome,[11],inactive
same,outcome,[13],inactive
same,Potency,[15],inactive
CN1C[C@H](C(=O)N[C@]2(C)O[C@@]3(O)[C@@H]4CCCN4C(=O)[C@H](Cc4ccccc4)N3C2=O)C[C@@H]2c3cccc4[nH]cc(c34)C[C@H]21,Potency,[1],inactive
same,Potency,[2],inactive
same,Potency,[3],inactive
same,outcome,[4],inactive
same,outcome,[5],inactive
same,Potency,[18],inactive
same,outcome,[6],inactive
same,outcome,[7],inactive
same,Potency,[8],inactive
same,outcome,[9],inactive
same,outcome,[10],inactive
same,outcome,[11],inactive
same,Potency,[12],inactive
same,outcome,[13],inactive
same,Potency,[15],inactive
C/C=C\C/C=C/CCCCCCCCOC(C)=O,Potency,[1],inactive
same,Potency,[16],inactive
same,Potency,[3],inactive
same,Potency,[17],inactive
same,outcome,[4],inactive
same,outcome,[5],inactive
same,outcome,[6],inactive
same,outcome,[7],inactive
same,Potency,[8],inactive
same,outcome,[9],inactive
same,outcome,[10],inactive
same,outcome,[11],inactive
same,Potency,[12],inactive
same,outcome,[13],inactive
same,Potency,[14],inactive
COc1ccccc1N1CCN(CC(O)COc2cccc3ccccc23)CC1 (centres undefined),Potency,[1],inactive
same,Potency,[2],inactive
same,Potency,[3],inactive
same,outcome,[4],inactive
same,outcome,[5],inactive
same,Potency,[18],inactive
same,outcome,[6],inactive
same,outcome,[7],inactive
same,Potency,[8],inactive
same,outcome,[9],inactive
same,outcome,[10],inactive
same,outcome,[11],inactive
same,Potency,[12],inactive
same,outcome,[13],inactive
same,Potency,[14],inactive
same,Potency,[15],inactive
CN1CCCC(n2nc(Cc3ccc(Cl)cc3)c3ccccc3c2=O)CC1 (centres undefined),Potency,[1],inactive
same,Potency,[2],inactive
same,Potency,[3],inactive
same,outcome,[4],inactive
same,outcome,[5],inactive
same,Potency,[18],inactive
same,outcome,[6],inactive
same,outcome,[7],inactive
same,Potency,[8],inactive
same,outcome,[9],inactive
same,outcome,[10],inactive
same,outcome,[11],inactive
same,Potency,[12],inactive
same,outcome,[13],inactive
same,Potency,[14],inactive
same,Potency,[15],inactive
same,Potency,[19],inactive
CC1=Nc2ccc3ccccc3c2C1(C)C,Potency,[1],inactive
same,Potency,[2],inactive
same,Potency,[3],inactive
same,Potency,[17],19.3 µM (active)
same,outcome,[4],inactive
same,outcome,[5],inactive
same,Potency,[18],inactive
same,outcome,[6],inactive
same,outcome,[7],inactive
same,Potency,[8],inactive
same,outcome,[9],inactive
same,outcome,[10],inactive
same,outcome,[11],inactive
same,Potency,[12],inactive
same,Potency,[14],inactive
CC(=O)c1ccc([N+](=O)[O-])cc1,Potency,[2],inactive
same,Potency,[3],inactive
same,outcome,[4],inactive
same,outcome,[5],inactive
same,Potency,[18],inactive
same,outcome,[6],inactive
same,outcome,[7],inactive
same,Potency,[8],inactive
same,outcome,[9],inactive
same,outcome,[10],inactive
same,outcome,[11],inactive
same,Potency,[12],inactive
same,outcome,[13],inactive
same,Potency,[14],inactive
same,Potency,[15],inactive
